# Sampled rows, rich in hits. Any-hit rate of the full collection: about 1.7%.
# GLP-1R agonist: GLP-1 receptor (human) agonism; AID 624172; P43220; Potency, µM (series often up to 45.6 µM), hits mostly activators; HEK293 GLP-1R CRE-luciferase, luminescence, 4-6 h; cells express a hypersensitive GLP-1R form; 0.007% of 380,000 active
# GLP-1R inv ag: inverse agonists of human GLP-1 receptor. AID 624417. P43220. 1.6% of 410,000 active. HEK293 GLP-1R CRE-luciferase, luminescence, 24 h; GLP-1R form is constitutively active. Potency, µM (doses to about 38.3 µM), actives largely listed as inhibitors; further: nearly all actives have a fitted effect of over 55% in size
#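 Inverse agonists were sought by their lowering of basal cAMP reporter luciferase output in HEK293 cells stably carrying constitutively active human GLP-1R, after 24 h compound treatment.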
# IDH1 R132H inh: inhibitors of human mutant IDH1 R132H; 0.093% of 390,000 active; IDH1-R132H enzyme, NADPH consumption, diaphorase/resazurin fluorescence; Potency, µM (doses to about 76.6 µM), actives largely listed as inhibitors; O75874; further: nearly all actives have a fitted effect of over 65% in size
# Target sequence (O75874 whole entry R132H, stated change not applied): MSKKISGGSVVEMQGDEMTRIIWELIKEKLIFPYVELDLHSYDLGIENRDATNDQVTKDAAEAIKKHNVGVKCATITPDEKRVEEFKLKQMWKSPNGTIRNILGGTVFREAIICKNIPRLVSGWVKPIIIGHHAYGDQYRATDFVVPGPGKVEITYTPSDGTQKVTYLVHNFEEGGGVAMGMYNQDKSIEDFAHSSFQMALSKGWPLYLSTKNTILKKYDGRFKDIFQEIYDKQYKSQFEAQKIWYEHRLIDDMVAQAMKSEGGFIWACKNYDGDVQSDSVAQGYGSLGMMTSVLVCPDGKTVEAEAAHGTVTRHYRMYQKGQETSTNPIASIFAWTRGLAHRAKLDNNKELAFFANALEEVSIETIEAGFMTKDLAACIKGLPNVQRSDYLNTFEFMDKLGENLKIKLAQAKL
#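 IDH1-R132H (0.5 ug/mL) preincubated 30 min with compound, then NADPH (0.016 mM) and alpha-KG (2 mM) added; 80 min at RT, pH 7.5. Remaining NADPH coupled via diaphorase/resazurin to fluorescence (540/590 nm); concentration-response curves normalized to no-enzyme control.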
# LDHA block: LDHA (human) enzyme inhibition | P00338 | purified LDHA, NADH/diaphorase-resazurin fluorescence; active compounds read low | 0.15% of 480,000 active | activity change, % (values are at about 110 or 230 µM); in the data active means activity change below about -30%; inconclusive means mostly about -25% to -30%
#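 Resorufin fluorescence (ex540/em590), read at 0 and 20 min after diaphorase/resazurin addition, reports the NADH left after a 5 min room-temperature reaction of 2 nM human LDH5 with 0.06 mM NADH and 0.2 mM pyruvate.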
# PTHR1 agonist: agonists of human PTHR1 parathyroid hormone receptor; HEK293 GP2 PTHR1 cells, GloSensor cAMP luminescence, 1 h; Potency, µM (top dose mostly 115 µM), hits mostly activators; 0.075% of 410,000 active; further: nearly all actives have a fitted effect of over 55% in size
#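 HEK-293-derived GP2 cells expressing PTHR1 and a GloSensor cAMP reporter, 3,000/well, plated overnight, given luciferin plus IBMX (each 0.5 mM as added) for 1 h at 37 °C, then compound for 1 h at 37 °C. Luminescence was read after 15 min at room temperature.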
# GLP1R cytotox: cytotoxic in the GLP-1 receptor inverse agonist counter-screen; AID 624418; 0.13% of 410,000 active; HEK293 cAMP-luciferase reporter cells, luminescence, 24 h; Potency, µM (top dose mostly 38.3 µM), most hits filed as inhibitors;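 further: loss of luciferase light is scored as toxicity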
#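 Compound-treated cells are incubated 24 hr at 37 deg C under 5% CO2 after a 12 hour attachment period, then luciferase detection reagent is added and luminescence is measured following 12 min at room temperature; lowered signal indicates toxicity.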
# A number is an active result; - = inactive; ? = inconclusive; . = no result shown; ! = not active in a repeat. Unless noted, the call rests on the fitted dose curve; in most records, active means well fitted curve in the direction sought with a large enough effect; inconclusive means small, poorly fitted or top-dose-only effect, or another doubt; inactive means no such curve, though single readings can be large; an effect the other way counts as inactive or inconclusive.
SMILES,GLP-1R agonist,GLP-1R inv ag,IDH1 R132H inh,LDHA block,PTHR1 agonist,GLP1R cytotox
Cc1ccc(OCC(O)Cn2c(=N)n(Cc3ccccc3)c3ccccc32)cc1 (stereo unspecified),-,11.2µM,-,-,-,?
CC1(C)CC(=O)C/C(=N/NC(=O)c2ccccc2I)C1,.,.,.,-,.,.
O=C(Nc1ccc(Cl)cc1)/C(=C/c1cccc(O)c1)c1nc2ccccc2s1,-,2.8µM,-,-,-,-
Cc1ccc(-c2cc(C(F)(F)F)on2)cc1S(=O)(=O)NCc1ccc(F)cc1,.,.,.,-,.,.
Cc1cccc(C(=O)NNC(=O)c2ccc3ccccc3c2)c1,-,-,-,-38,-,-
CC1(C)C2CCC1(C)C(OCCNCCOC(=O)Nc1ccccc1)C2 (stereo unspecified),-,11.2µM,-,-,-,-
CCCCCCOc1ccc(NC(=O)CC2C(=O)N(CC)C(=S)N2Cc2ccco2)cc1 (stereo unspecified),-,7.08µM,-,-,-,?
Cc1ccc(Cl)cc1N1CCN(C(=O)C2CCCN(Cc3nc(-c4cccc(Cl)c4)oc3C)C2)CC1 (stereo unspecified),.,4µM,-,-,-,-
CCCCCCN1C[C@H](n2cc(-c3ccc(F)cc3)nn2)[C@@H](O)C[C@@H]1c1ccccc1,-,-,-,-,-,-
O=C(c1ccc(C(F)(F)F)nc1)N1CCCC1c1ccncc1 (stereo unspecified),.,.,.,-,.,.
COCCn1c(-n2nc(C)cc2C)nc2c1c(=O)n(Cc1cccc(Cl)c1)c(=O)n2C,.,.,.,-,.,.
Cc1oc(-c2cccs2)nc1C(=O)NC(C)COCC(F)(F)F (stereo unspecified),.,.,.,-,.,.
CCCCN1C(=O)NC(c2ccccc2OC(F)F)C(C(=O)OCC)=C1C (stereo unspecified),.,.,.,-,.,.
CC(C)(C)OC(=O)[C@H](Cc1ccccc1)NC(=O)c1nc[nH]c1C(=O)N[C@@H](Cc1ccccc1)C(=O)OC(C)(C)C,-,10µM,-,-,-,-
Nc1nc2c(s1)C(c1ccccc1Cl)CC(=O)N2 (stereo unspecified),.,.,.,-,.,.
COc1ccc(N2CCN(c3ncnc4scc(-c5ccccc5)c34)CC2)cc1,-,6.3µM,-,-,-,-
Cc1cc(C(=O)NC(C)C23CC4CC(CC(C4)C2)C3)c(C)o1 (stereo unspecified),.,.,.,-,.,.
COc1ccc(C(CNC(=O)COc2cccc(C)c2C)N2CCCCC2)cc1 (stereo unspecified),.,.,.,-,.,.
CCOC(=O)c1ccc(N2C(=O)[C@@H](c3ccccc3)[C@H]2c2ccccc2)cc1,-,5µM,-,-,-,-
CC(C)Cn1cc(C(=O)N2CCN(c3cccc(Cl)c3)CC2)c2c3ccccc3n(C)c2c1=O,.,10µM,-,-,-,-
Cc1ccc(N(Cc2cc(=O)[nH]c3ccccc23)C(=O)CCl)c(C)c1,-,5.62µM,-,-,-,-
CC(C)CC(O)(CC(C)C)C(=O)NNc1ccccc1,-,5.6µM,-,-,-,-
COc1ccc(N(C(=O)c2cccs2)C2C=CS(=O)(=O)C2)cc1 (stereo unspecified),.,.,.,-,.,.
C=CCCN(C(CC(C)C)C(=O)OC)S(=O)(=O)c1cc(Br)ccc1Br (stereo unspecified),-,11.2µM,-,-,-,-
N[C@@H](Cc1cc(I)c(Oc2ccc(O)c(I)c2)c(I)c1)C(=O)O,-,?,?,-35!,?,-
SMILES,GLP-1R agonist,GLP-1R inv ag,IDH1 R132H inh,LDHA block,PTHR1 agonist,GLP1R cytotox
COc1ccc(-c2nc(-c3ccccc3)c(-c3ccccc3)[nH]2)cc1Br,.,?,-,-,-,-
CCC1CCCN(C(=O)Cn2cc(Br)c(=O)[nH]c2=O)C1 (stereo unspecified),.,.,.,-,.,.
CCn1nc(C)c(/C=N/NC(=S)Nc2ccc(Cl)cc2Cl)c1C,-,4µM,-,-,-,?
Cc1ccc2sc(N(CCCN(C)C)C(=O)c3ccc(S(=O)(=O)N(C)C4CCCCC4)cc3)nc2c1C,-,2.8µM,-,-,-,?
O=C(Oc1ccccc1)c1cccc(C(=O)Oc2ccccc2)c1,-,.,.,.,.,.
C=C(C)CNC(=S)N/N=C/C1=CCC2CC1C2(C)C (stereo unspecified),-,5.01µM,-,-,-,?
